In the library only some 11% were active in any assay of this set; here they are far more common.
HCV inhibitor = blocks hepatitis C virus; AID 651820; actives 3.4% (n = 340,000); Huh7.5.1 HCVcc-Cre infection, luciferase reporter, 44 h; Potency, µM (doses to about 41.8 µM), inactives show at the highest dose activity change, negative = inhibition, actives largely listed as inhibitors
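Cells seeded at 1,000/well and cultured 4 h, then compounds added followed by HCVcc-Cre virus (~0.5 moi). After 44 h further culture, luciferase substrate was added, plates held 15 min at room temperature, and luminescence read for 15 sec.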
AmpC inh no detg = inhibitors of E. coli AmpC beta-lactamase without detergent. AmpC nitrocefin hydrolysis, absorbance 480 nm, 0.0001% Triton. Potency, µM (highest dose often 57.1 µM), without a hit: at the top dose activity change, negative = inhibition, usual class: inhibitors. actives 0.52% (n = 330,000);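 also: plate controls were no compound for no effect and no enzyme for full effect; nearly all actives have a fitted effect of over 20% in size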
Target sequence (P00811 whole entry, looked up): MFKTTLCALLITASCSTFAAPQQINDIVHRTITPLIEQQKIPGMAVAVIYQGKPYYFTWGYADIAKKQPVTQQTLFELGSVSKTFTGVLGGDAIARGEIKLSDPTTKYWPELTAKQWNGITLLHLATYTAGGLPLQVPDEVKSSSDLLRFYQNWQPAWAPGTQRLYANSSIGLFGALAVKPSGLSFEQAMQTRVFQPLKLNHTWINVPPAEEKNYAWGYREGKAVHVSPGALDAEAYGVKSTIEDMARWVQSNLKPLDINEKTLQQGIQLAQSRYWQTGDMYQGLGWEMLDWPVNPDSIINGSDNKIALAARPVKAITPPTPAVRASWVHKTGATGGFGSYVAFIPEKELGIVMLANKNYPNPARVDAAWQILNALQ
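20 mM phosphate pH 7.0 + 0.01% (detergent screen) or 0.0001% Triton X-100; 5.3 nM AmpC reagent; cpd preinc 15 min RT; nitrocefin (800 uM stock) to start; A480 q20 s × 4 min; Activity was normalised to no-enzyme and no-compound control wells.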
AMA1-RON2 inh = disrupts binding of P. falciparum AMA1 to RON2 | AID 720542 | AlphaScreen AMA1-biotinylated RON2 peptide binding | Potency, µM (series often up to 58.2 µM), inactives show top-dose activity change, negative = inhibition, actives largely listed as inhibitors | actives 0.2% (n = 360,000);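 also: 0% = vehicle wells and -100% = peptide control; nearly all actives have a fitted effect of over 45% in size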
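AMA1 (3D7) with his tag at 25 nM final met compounds first, then biotinylated RON2 peptide at 25 nM; detection used donor plus acceptor beads, 10 µg/mL apiece, read by AlphaScreen after 30 min at room temperature.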
AmpC detergent = AmpC beta-lactamase inhibition with detergent present; P00811; AmpC hydrolysis of nitrocefin, absorbance 480 nm, 0.01% Triton; Potency, µM (top dose mostly 114 µM), without a hit: top-dose activity change, negative = inhibition, hits mostly inhibitors; actives 0.041% (n = 370,000);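 also: 0% = no-compound wells and -100% = no-enzyme wells; nearly all actives have a fitted effect of over 25% in size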
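AmpC (5.3 nM in the dispensed reagent) in 20 mM phosphate pH 7.0 with 0.01% (detergent screen) or 0.0001% Triton X-100 was preincubated with compounds for 15 min at room temperature. Nitrocefin was then added from an 800 uM solution, and hydrolysis was followed at 480 nm.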
Pf growth 96h = P. falciparum growth inhibition at 96 hours; Potency, µM (top dose mostly 28.7 µM), without a hit: at the highest dose activity change, negative = inhibition, usual class: inhibitors; actives 6.9% (n = 320,000); AID 504834; P. falciparum luciferase reporter growth, 96 h
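Plates of compound plus infected erythrocytes (2% hematocrit, 0.05% parasitemia final) incubate 96 hours, 37 C, 5% CO2. Detection reagent added; reduced luminescence from the parasites' luciferase reporter flags inhibition.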
Pf growth 48h = inhibits P. falciparum growth in the first generation, 48 h. P. falciparum luciferase growth in erythrocytes, 48 h. Potency, µM (doses to about 28.7 µM), for the others: at the highest dose activity change, negative = inhibition, actives largely listed as inhibitors. actives 5.9% (n = 310,000). AID 504832
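First compound was added to culture medium, then infected red cells at 0.1% parasitemia and 2% hematocrit (final). After incubation at 37 C under 5% CO2, luciferase detection reagent was dispensed and light output recorded.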
* hit, by the source's call; ? = inconclusive; nt = no result given; [ ] = dose if it differs, or a comment. Calls follow the shape of the dose curve; as a rule, active = well fitted curve in the direction sought with a large enough effect; inconclusive = small, poorly fitted or top-dose-only effect, or another doubt; inactive = no such curve, though single readings can be large; an effect the other way counts as inactive or inconclusive. Unless noted, % is scaled to controls: 0 for no effect and ±100 for the full control effect; potency is read from the fitted curve at half-maximal effect.

SMILES | HCV inhibitor | AmpC inh no detg | AMA1-RON2 inh | AmpC detergent | Pf growth 96h | Pf growth 48h
O=c1c2cc(F)ccc2sn1-c1ccccc1 | ? | -30% | 24% | 4% | 5.2µM* | 4.1µM*
O=C(CSc1nnc(Nc2ccccc2)s1)NCc1cccs1 | 11% | -20% | 0% | -6% | 12µM* | 0%
C=CC[N+]1([C@H]2C[C@H]3[C@@H]4CC[C@H]5C[C@H](O)[C@@H](N6CCOCC6)C[C@]5(C)[C@H]4CC[C@]3(C)[C@H]2OC(C)=O)CCCC1 | nt | nt | nt | nt | 4.3µM* | 6.7µM*
Cc1ccc(NC(=O)c2cccn2-c2nnc(N3CCCCC3)s2)cc1Cl | nt | nt | nt | 0% | nt | nt
CN(Cc1ccccc1)C(=O)c1ccc2c(c1)N(Cc1ccc(Cl)cc1)C(=O)c1ccccc1S2=O (configuration not stated) | nt | nt | nt | 0% | nt | nt
COC(=O)c1sc(NC(=O)c2ccc([N+](=O)[O-])o2)c(C#N)c1C | 11µM* | -16% | 14% | -4% | ? | 45%
CCOC(=O)/C(=N\Nc1ccc(Br)cc1)N1CCN(c2ccccc2OC)CC1 | ? | 20% | ? | -3% | ? | 15µM*
O=C(O)c1cc2ccccc2c(N=Nc2cccnc2)c1O | ? | 213% | 1% | -20% | 2.9µM* | -12%
C=C1CC[C@H](O)C/C1=C/C=C1\CCC[C@]2(C)[C@@H]([C@H](C)CCCC(C)C)CC[C@@H]12 | nt | nt | nt | nt | 3% | 30%
CCOc1ccc(N(CC(=O)NC2CCC(C)CC2)S(=O)(=O)c2c(C)noc2C)cc1 (configuration not stated) | 0% | 47% | 6% | 1% | ? | ?
Cc1ccc(Cn2c(=O)c3c(nc4n3CCN4Cc3ccco3)n(C)c2=O)cc1 | ? | -11% | -23% | -5% | 33% | 13µM*
C/C(=N\Nc1nc2ccccc2s1)c1ccc(Br)s1 | 11µM* | -35% | 36% | 8% | ? | ?
COc1ccc(C2NC(c3ccc(OC)cc3)C(C)C(=O)C2C)cc1 (configuration not stated) | -15% | 2% | 3% | 8% | -33% | ?
COC(=O)c1ccc(CNCC(O)COc2ccc(-c3ccccc3)cc2)cc1 (configuration not stated) | -8% | -18% | 1% | ? | 11% | ?
Cc1cccc(-c2noc(-c3ccc(N4CCN(C)CC4)c([N+](=O)[O-])c3)n2)c1 | nt | nt | nt | 29% | nt | nt
N#Cc1ccc(-c2csc(NC(=O)/C=C/c3cccs3)n2)cc1 | 6% | ? | -14% | -3% | 10µM* | ?
O=C(c1cc(-c2ccc(Br)cc2)nc2ccccc12)N1CCN(c2ccccc2O)CC1 | ? | -11% | -17% | 5% | 5.9µM* | 5.9µM*
CCOc1ccccc1CNC(=O)CCCN1C(=O)COc2ccc(C)cc21 | nt | nt | nt | -7% | nt | nt
N#C/C(=C\c1ccc(O)c([N+](=O)[O-])c1)c1nc2ccccc2s1 | -5% | -36% | -25% | -9% | ? | -15%
CCCOc1ccc(C(=O)NC(=S)NCc2cccnc2)cc1 | ? | -15% | -3% | ? | -19% | 7%
COc1cc(NC(=O)c2ccc(-c3cccc(F)c3)o2)ccc1NC(=O)c1ccccc1Cl | 7.1µM* | -27% | -2% | nt | nt | nt
O=C(NCc1ccco1)c1cc2ccc(O)cc2oc1=O | 19% | -17% | -11% | -1% | nt | 105%
COc1ccccc1-c1csc(N2CCC(C(N)=O)CC2)n1 | nt | nt | nt | nt | ? | 12µM*
CN(C)CCCNc1nc2sc3c(c2c(=O)n1CCc1ccccc1)CCCCC3 | ? | 9% | -17% | 8% | 4.1µM* | 6.6µM*
O=C(COc1ccc2c(-c3ccccc3)cc(=O)oc2c1)NCc1ccccn1 | 12% | 10% | -2% | ? | 10% | 9%
SMILES | HCV inhibitor | AmpC inh no detg | AMA1-RON2 inh | AmpC detergent | Pf growth 96h | Pf growth 48h
COC(=O)c1c(Cl)c2n3ccccc3c(C)c(-c3ccccc3)c-2c1C(=O)OC | 13µM* | 67% | ? | 1% | 10µM* | ?
Cc1[nH]c2ccc(F)cc2c1CCN(Cc1cccnc1)C(=S)Nc1ccc(F)cc1 | ? | -3% | -34% | 2% | 7.4µM* | 4.1µM*
CC(=O)N1CCOc2ccc(S(=O)(=O)NCCc3cccc(C)c3)cc21 | -11% | 0% | 11% | -4% | 10µM* | 21%
O=C(Nc1ccc(Br)cc1)c1cc([N+](=O)[O-])cc([N+](=O)[O-])c1 | ? | -34% | 2% | -11% | 5% | 2.6µM*
O=C(O)C[C@@H]1C(=O)O[C@@H]2C(COC(=O)c3cc(O)c(O)c(O)c3)O[C@@H](OC(=O)c3cc(O)c(O)c(O)c3)[C@@H](OC(=O)c3cc(O)c(O)c4c3[C@H]1[C@H](O)C(=O)O4)[C@H]2OC(=O)c1cc(O)c(O)c(O)c1 (some centres not stated) | nt | -47% | nt | -3% | 2.9µM* | 3.3µM*
Cc1c(Cl)cccc1NC(=O)CSc1nc(=O)n(Cc2ccncc2)c2c1CCC2 | nt | nt | nt | 2% | nt | nt
CC[N+](CC)(CC)CCC(O)(c1ccccc1)C1CCCCC1 (configuration not stated) | 39% | -4% | 1% | ? | 10µM* | 6.6µM*
N#Cc1cc(C(=O)c2cc(Br)ccc2O)cn(C2CC2)c1=O | -9% | -32% | -3% | -2% | ? | ?
C=CCC[C@@H](Cc1ccc(F)cc1)C(=O)OC[C@@H](Cc1ccccc1)NC(=O)[C@H](CC=C)CC(=O)NCCO | 7.1µM* | 281% | 12% | nt | nt | nt
Cc1ccc(S(=O)(=O)c2nc(-c3ccccc3)oc2SCC(=O)NCC2CCCO2)cc1 (configuration not stated) | 10µM* | 84% | -4% | -6% | 12µM* | 10µM*
COc1ccc(-c2c(C#Cc3ccsc3)c3cc(-c4ccc5c(c4)OCCO5)ccc3n2C)cc1 | 11% | -24% | 7% | nt | nt | nt
Cc1ccc(OCCCCNC2CCCCC2)c(C)c1 | 13µM* | 14% | -18% | -15% | 0% | ?
COc1ccc2c(c1)-c1nc(/N=C/c3c(O)ccc4ccccc34)sc1CC2 | 13µM* | -20% | -5% | -8% | 4.7µM* | 11%
Cc1ccc(CNC(=O)C2CCN(S(=O)(=O)c3ccc4c(c3)oc(=O)n4C)CC2)cc1 | nt | nt | nt | 10% | nt | nt
C=Cc1ccc(Cn2c(=O)n(CC3CCC(C(=O)NC(C)C)CC3)c(=O)c3sccc32)cc1 (configuration not stated) | nt | nt | nt | -3% | nt | nt
O=C(Nc1nc(-c2ccccc2)cs1)c1ccc(S(=O)(=O)N2CCc3ccccc32)cc1 | 10µM* | -37% | -9% | 3% | ? | ?
O=C(OCc1cccc(C(F)(F)F)c1)c1cc([N+](=O)[O-])ccc1N1CCOCC1 | ? | -4% | ? | ? | ? | ?
Fc1ccc(CSc2ncnc3sc4c(c23)CCCC4)cc1 | 11µM* | -34% | 23% | -1% | -99% | ?
COc1ccc(CNn2c(C)nc3ccccc3c2=O)cc1 | -26% | 1% | -16% | -16% | -2% | 2%
COc1cc(C(=O)Nc2ccccc2OCc2cc(=O)n3cc(C)sc3n2)cc(OC)c1OC | nt | nt | nt | 7% | nt | nt

Assay outcomes (PubChem BioAssay)
